Screening results (PubChem)
FBPA Giardia inh – blocks Giardia fructose-bisphosphate aldolase activity; Potency, µM (doses to about 59.6 µM), for the others: at the highest dose activity, negative = inhibition, hits mostly inhibitors; hit rate 0.71% among 290,000; A8B2U2; purified Giardia FBPA; AID 2451; note: potency is the fitted concentration of half-maximal effect; nearly all actives have a fitted effect of over 55% in size
Target sequence (A8B2U2 whole entry, looked up): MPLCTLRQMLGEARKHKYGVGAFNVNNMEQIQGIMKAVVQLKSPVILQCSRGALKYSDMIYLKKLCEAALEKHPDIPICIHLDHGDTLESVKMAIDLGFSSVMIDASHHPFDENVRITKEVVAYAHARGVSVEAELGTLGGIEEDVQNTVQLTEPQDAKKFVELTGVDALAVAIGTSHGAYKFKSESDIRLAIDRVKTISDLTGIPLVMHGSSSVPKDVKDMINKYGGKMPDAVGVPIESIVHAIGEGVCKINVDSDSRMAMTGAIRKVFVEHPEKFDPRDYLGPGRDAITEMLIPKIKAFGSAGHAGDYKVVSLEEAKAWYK
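40 nM FBPA preincubated 10 min at RT with compound (up to 57.5 uM final), then substrate plus GAPDH/TPI/NAD/arsenate coupling and diaphorase/resazurin added. Fluorescence read after 20 min at RT, 525/598 nm.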
Pf growth 48h – P. falciparum growth inhibition at 48 hours (one generation). P. falciparum luciferase growth in erythrocytes, 48 h. Potency, µM (titrated, usually from 28.7 µM), inactives show top-dose activity change, negative = inhibition, most hits filed as inhibitors. hit rate 5.9% among 310,000; note: potency is the fitted concentration of half-maximal effect
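Here the parasites carry a stable luciferase gene and grow inside erythrocytes in Albumax-based RPMI medium with compound for one erythrocytic cycle. Activity is scored as loss of luminescent signal.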
HCMV antiviral – inhibitors of human cytomegalovirus; hit rate 4.5% among 410,000; activity change, negative = inhibition, % at 57.5 µM; HFF cells, HCMV-luciferase reporter, 72 h; active compounds read low; AID 1259415; in the data active = activity change below about -60%; inconclusive = no clear call, values can overlap the other calls; inactive = above about -39%
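Inhibition of viral replication was scored as loss of reporter luminescence in HFFs infected with HCMV-luciferase (MOI 1 PFU/cell) for 72 h; compounds tested at 2 doses, normalized to buffer and Salinomycin controls.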
Sm TGR inh – inhibitors of Schistosoma mansoni thioredoxin glutathione reductase; Q962Y6; purified TGR, DTNB reduction, TNB absorbance 405 nm; Potency, µM (titrated, usually from 114 µM), for inactives: at the top dose activity change, negative = inhibition, most hits filed as inhibitors; hit rate 3% among 360,000; AID 485364; note: potency is the fitted concentration of half-maximal effect; nearly all actives have a fitted effect of over 60% in size
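Kinetic colorimetric format: TGR-catalysed, NADPH-driven DTNB reduction monitored via TNB absorbance. Enzyme dispensed at 20 nM; compound exposure 15 min at room temperature before reaction start.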
Pf growth 96h – P. falciparum growth inhibition at 96 hours | Potency, µM (titrated, usually from 28.7 µM), inactives show at the top dose activity change, negative = inhibition, usual class: inhibitors | P. falciparum luciferase reporter growth, 96 h | hit rate 6.9% among 320,000; note: potency is the fitted concentration of half-maximal effect
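P. falciparum expressing integrated firefly luciferase, in erythrocytes at 2% hematocrit, 0.05% parasitemia, incubated with compounds 96 h at 37 C, 5% CO2. Growth inhibition read as loss of luminescence; two-generation exposure targets delayed-death apicoplast inhibitors.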
* marks the source's active call; other numbers are inactive results; i = inactive; ? = inconclusive; · = no result given. Most compounds without a hit are left out; they make up all but 14% or so of the library. Unless noted, calls come from the whole dose curve; as a rule, active = well fitted curve in the direction sought with a large enough effect; inconclusive = small, poorly fitted or top-dose-only effect, or another doubt; inactive = no such curve, though single readings can be large; an effect the other way counts as inactive or inconclusive. % is set by controls: 0 for no effect and ±100 for the full control effect.

SMILES	FBPA Giardia inh	Pf growth 48h	HCMV antiviral	Sm TGR inh	Pf growth 96h
O=C(OCc1ccc(F)cc1)c1ccc2c(c1)-c1ccccc1C2=O	·	-4.9%	-1.9	-13.9%	103.1%
CO/N=C/C(C#N)=C/c1ccc(OC)c(OC)c1	0.2%	-16.9%	-16.6	18.5%	12.6%
Cc1cc(C(=O)N2CCC2(C)C(=O)NS(=O)(=O)c2cccc(OC(F)F)c2)nn1C (centres undefined)	·	·	20.8	·	·
Cc1ccc(C(c2cccc(Br)c2)c2c(C)[nH]c3ccccc23)s1 (centres undefined)	·	·	-26.2	25.1µM*	·
CC(=O)c1ccc(CC2SC(N)=NC2=O)cc1 (centres undefined)	4.1%	-6.5%	22.3	9.1%	-14.2%
CCCCNCCS(=O)(=O)NCc1ccc(OC)cc1	·	·	0.5	·	·
COc1cc(C2NC(=O)NC(C)=C2C(=O)OCC2CCCCC2)ccc1O (centres undefined)	6.5%	0.0%	-12.0	-5.1%	-9.3%
N=C(N)SCCc1cccc(CCSC(=N)N)c1	-1.3%	·	-0.8	·	·
Cc1ccc(OCC(=O)NNC(=O)Cn2c(=O)cnc3ccccc32)cc1	·	40.2%	-97.5*	-3.0%	20.9%
CN(C)N=Nc1ccc(-c2cn(Cc3ccccc3)cn2)cc1	5.9%	?	124.7	-18.6%	4.65µM*
O=C(CC1C(=O)NCCN1Cc1cccc(Oc2ccccc2)c1)NCCCn1cccn1 (centres undefined)	-14.1%	-19.1%	-35.9	?	10.4µM*
CCN1/C(=C/C=C/C=C/c2sc3ccccc3[n+]2CC)Sc2ccccc21	?	3.01µM*	·	50.1µM*	3.38µM*
COC(=O)c1cccc(NC(=O)NC(=O)c2ccc(Cl)cc2)c1	11.4%	253.9%	36.5	8.5%	i
Cc1cc(O)c(Sc2ncn[nH]2)cc1NS(=O)(=O)c1ccc(Cl)cc1	·	-8.1%	-1.9	-25.0%	-3.1%
Cn1nc(C(C)(C)C)c([N+](=O)[O-])c1C(=O)Nc1ccccc1	-2.6%	-8.3%	-24.4	-3.6%	?
NNC(=O)[C@H](Cc1ccccc1)NC(=O)Nc1ccc2c(c1)OCCO2	1.0%	9.28µM*	25.5	17.4%	?
CCOCCCNC(=O)CCN1C(=O)c2ccccc2Sc2ncccc21	-1.4%	·	-16.0	-0.8%	?
O=c1[nH]c2ccccc2n1C1CCN(C(CCc2ccccc2)c2nnnn2Cc2ccccc2)CC1 (centres undefined)	·	·	-103.0*	·	·
C=CCn1c(CNC(=O)c2ccco2)nnc1SCC(=O)N1c2ccccc2Sc2ccccc21	-2.2%	·	-6.4	35.5µM*	?
CC(C)(C)OC(=O)NN1CC(=O)N2Cc3[nH]c4ccccc4c3C[C@H]2C1=O	-8.2%	-0.3%	-21.6	0.0%	29.4%
COC(=O)CCCC1=CC2=C(c3ccccc3)C(=O)C(C)(OC(=O)C3CCCC3)C(=O)C2=CN1C1CC1 (centres undefined)	?	?	-61.1*	?	?
CC(=O)Nc1c(S(=O)(=O)c2ccccc2)c2nc3ccccc3nc2n1Cc1ccccc1	-2.1%	?	·	12.1%	268.2%
N=C(N)n1cccn1	·	-10.0%	·	·	-6.5%
CCCOc1ccccc1N1C(=O)CC(N(O)c2ccccc2)C1=O (centres undefined)	-0.8%	1.4%	-39.7	-13.8%	19.7%
CC(C)C[C@H](NS(=O)(=O)c1ccc(F)cc1F)C(=O)N1CCC[C@H]1C(=O)NCc1ccccc1	·	·	-3.0	·	·
COc1ccc(C(=O)Nc2ccc(Cl)c(S(=O)(=O)Nc3ccccc3OC)c2)cc1	-1.5%	?	-92.5*	-2.8%	?
